According to article PMC5540273 (PLoS ONE, 2017):

Key:
Details in all cases: concentration: 1 μM, replicates: in singlicate; n = 1
[1] = system: HIPK3
[2] = system: HIPK4
[3] = system: HPK1
[4] = system: HUNK
[5] = system: ICK
[6] = system: IGF1R
[7] = system: T1, IKK-alpha
T1 construct: gene CHUK

[8] = system: T2, IKK-beta
T2 construct: gene IKBKB

[9] = system: T3, IKK-epsilon
T3 construct: gene IKBKE

[10] = system: INSRR
[11] = system: INSR
[12] = system: IRAK1
[13] = system: IRAK3
[14] = system: IRAK4
[15] = system: ITK
[16] = system: JAK1(JH1domain-catalytic)
[17] = system: JAK1(JH2domain-pseudokinase)
[18] = system: JAK2(JH1domain-catalytic)
[19] = system: JAK3(JH1domain-catalytic)
[20] = system: T4, JNK1
T4 construct: gene MAPK8
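Further: KINOMEscan kinase panel screen.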

Row | SMILES | %Inh [1] | %Inh [2] | %Inh [3] | %Inh [4] | %Inh [5] | %Inh [6] | %Inh [7] | %Inh [8] | %Inh [9] | %Inh [10] | %Inh [11] | %Inh [12] | %Inh [13] | %Inh [14] | %Inh [15] | %Inh [16] | %Inh [17] | %Inh [18] | %Inh [19] | %Inh [20]
1 | CCC(=O)c1c(-c2ccccc2)c2cc(Cl)ccc2c(=O)n1Cc1ccc(C(=O)O)cc1 | 0% | 0% | 0% | 0% | 0% | 0% | 0% | 0% | 0% | 0% | 0% | 0% | 0% | 0% | 12% | 9% | 0% | 0% | 0% | 95.2%
2 | CCC(=O)c1c(-c2ccccc2)c2cc(Cl)ccc2c(=O)n1Cc1cc(S(C)(=O)=O)n(CCC(C)(C)O)n1 | 0% | 3% | 17% | 0% | 0% | 4% | 0% | 3% | 30% | 10% | 13% | 2% | 25% | 1% | 5% | 3% | 0% | 0% | 3% | 99.6%
3 | CN(C)c1cc(-c2ccc3c(N)n[nH]c3c2)nc(N)n1 [GSK2219329] | 17% | 0% | 26% | 2% | 4% | 14% | 0% | 0% | 40% | 0% | 0% | 0% | 0% | 0% | 6% | 6% | 7% | 0% | 0% | 0%
4 | CCCNC(=O)Nc1ccc(Oc2ncnc3ccn(C)c23)cc1 | 14% | 19% | 0% | 0% | 17% | 0% | 1% | 0% | 0% | 0% | 31% | 16% | 0% | 15% | 5% | 17% | 0% | 1% | 0% | 0%
5 | COC(=O)c1c(-c2ccccc2)c2cc(Br)ccc2c(=O)n1Cc1ccc(S(C)(=O)=O)cc1 | 10% | 5% | 0% | 27% | 50% | 9% | 9% | 6% | 15% | 1% | 13% | 19% | 32% | 18% | 30% | 19% | 0% | 6% | 0% | 97.2%
6 | Cc1nnc(-c2ccc(C)c(-c3ccc(C(=O)O)cc3)c2)o1 [GW608005] | 7% | 0% | 7% | 0% | 0% | 0% | 30% | 25% | 1% | 10% | 0% | 0% | 0% | 13% | 4% | 3% | 0% | 24% | 0% | 1%
7 | FC(F)(F)c1ccc(-c2ncn(CCCN3CCOCC3)c2-c2ccncc2)cc1 [SB-217780] | 7% | 0% | 1% | 0% | 64% | 0% | 1% | 0% | 8% | 0% | 0% | 0% | 10% | 0% | 9% | 0% | 0% | 27% | 0% | 55%
8 | C[C@@H]1CC[C@H](C(=O)NC2CCCCC2)CN1c1cc(-c2ccc3c(N)n[nH]c3c2)nc(N)n1 [GSK2291363] | 14% | 0% | 50% | 0% | 18% | 30% | 0% | 0% | 25% | 0% | 10% | 34% | 0% | 28% | 22% | 7% | 11% | 9% | 0% | 34%
9 | CCS(=O)(=O)c1ccc(OC)c(Nc2ncc(-c3ccc(F)cc3)o2)c1.Cl [GW591947] | 37% | 0% | 17% | 22% | 0% | 20% | 0% | 1% | 0% | 0% | 0% | 0% | 0% | 3% | 0% | 11% | 0% | 8% | 0% | 2%
10 | Nc1nccc2scc(-c3ccc4c(c3)CCN4C(=O)Cc3ccccc3)c12 [GSK2576924] | 11% | 0% | 18% | 0% | 0% | 1% | 0% | 0% | 12% | 0% | 0% | 0% | 0% | 0% | 4% | 19% | 0% | 4% | 0% | 0%
11 | O=C(NCCNc1ccnc(Nc2ccc(F)cc2)n1)Nc1ccc2c(c1)OCO2 [GSK1379882] | 9% | 0% | 37% | 1% | 0% | 0% | 3% | 7% | 14% | 0% | 7% | 16% | 7% | 0% | 9% | 12% | 3% | 100% | 0% | 22%
12 | COc1cc2ncn(-c3cc(OCc4ccc(S(C)(=O)=O)cc4)c(C(N)=O)s3)c2cc1OC [GW869979] | 2% | 26% | 10% | 2% | 19% | 6% | 0% | 7% | 25% | 0% | 13% | 26% | 4% | 21% | 16% | 2% | 11% | 18% | 30% | 36%
13 | COc1cc(Nc2nccc(N3CCC(NC(=O)C4COc5ccccc5O4)C3)n2)cc(OC)c1OC (centres unmarked) [GSK1379761] | 0% | 0% | 51% | 30% | 0% | 0% | 21% | 0% | 0% | 0% | 0% | 61% | 76% | 0% | 4% | 7% | 21% | 98.5% | 55% | 20%
14 | Cc1ccc(-c2ccc3c(ccc4sc5c(c43)NC[C@@H](C)N=C5N(C)C)n2)cn1 | 0% | 9% | 8% | 5% | 0% | 0% | 11% | 0% | 0% | 0% | 0% | 0% | 0% | 0% | 0% | 0% | 0% | 0% | 0% | 4%
15 | CCCC(=O)Nc1n[nH]c2ncc(-c3cccc4ccccc34)cc12 [SB-642057] | 11% | 26% | 31% | 30% | 45% | 16% | 9% | 30% | 27% | 0% | 18% | 77% | 0% | 41% | 15% | 9% | 0% | 0% | 0% | 20%
16 | CCC(=O)c1c(-c2ccccc2)c2cc(Cl)ccc2c(=O)n1Cc1cc(C(=O)NC2CC2)n(C)n1 | 2% | 1% | 0% | 0% | 4% | 0% | 5% | 10% | 0% | 0% | 0% | 21% | 0% | 20% | 0% | 10% | 3% | 0% | 6% | 99.7%

Row | SMILES | %Inh [1] | %Inh [2] | %Inh [3] | %Inh [4] | %Inh [5] | %Inh [6] | %Inh [7] | %Inh [8] | %Inh [9] | %Inh [10] | %Inh [11] | %Inh [12] | %Inh [13] | %Inh [14] | %Inh [15] | %Inh [16] | %Inh [17] | %Inh [18] | %Inh [19] | %Inh [20]
17 | CCc1ccc(-c2ccc3c(c2)-c2nn(C)cc2S(=O)(=O)N3C)cc1 | 0% | 0% | 18% | 47% | 0% | 0% | 0% | 1% | 0% | 0% | 0% | 0% | 0% | 10% | 0% | 0% | 10% | 0% | 0% | 0%
18 | Nc1nc(-c2ccccc2F)c(-c2ccnc3ccccc23)s1 [GW560459] | 3% | 0% | 7% | 12% | 0% | 20% | 28% | 9% | 18% | 0% | 94.4% | 30% | 17% | 15% | 3% | 18% | 0% | 9% | 0% | 56%
19 | COc1ccc(Nc2nccc(N3CCC(NS(=O)(=O)c4ccc(NC(C)=O)cc4)C3)n2)cc1 (centres unmarked) [GSK1379729] | 14% | 12% | 64% | 0% | 13% | 22% | 12% | 6% | 12% | 21% | 4% | 0% | 17% | 57% | 19% | 66% | 0% | 95.6% | 5% | 20%
20 | OCCCNc1nccc(-c2c(-c3cccc(C(F)(F)F)c3)nn3cc(C(F)(F)F)ccc23)n1 [GW630813] | 0% | 0% | 27% | 9% | 0% | 8% | 0% | 0% | 14% | 0% | 0% | 29% | 0% | 2% | 0% | 14% | 0% | 0% | 0% | 0%
21 | CN1C(=O)C(Nc2cc(Cl)c(O)c(Cl)c2)=C(c2ccc(Cl)cc2)C1=O [SB-404321] | 0% | 0% | 12% | 0% | 6% | 0% | 0% | 0% | 0% | 0% | 0% | 0% | 0% | 0% | 0% | 13% | 0% | 0% | 0% | 24%
22 | COC(=O)c1c(-c2ccccc2)c2cc(C)ccc2c(=O)n1Cc1ccccc1 | 0% | 0% | 0% | 0% | 0% | 5% | 0% | 0% | 0% | 1% | 1% | 21% | 0% | 20% | 1% | 0% | 0% | 0% | 0% | 44%
23 | COc1ccc(CNC(=O)NC2CCN(c3ccnc(Nc4ccc(F)cc4)n3)C2)cc1 (centres unmarked) [GSK1379706] | 30% | 8% | 49% | 0% | 0% | 13% | 3% | 0% | 30% | 0% | 17% | 45% | 0% | 0% | 8% | 13% | 0% | 39% | 0% | 19%
24 | Cc1cccc(-c2nc(Nc3ccc4c(cnn4C)c3)c3ccccc3n2)n1 [GW876731] | 0% | 14% | 0% | 35% | 10% | 0% | 1% | 13% | 21% | 15% | 0% | 0% | 0% | 0% | 0% | 15% | 16% | 26% | 0% | 1%
25 | CCc1nc(-c2cccc(C)c2)c(-c2ccncc2)s1 | 0% | 0% | 8% | 0% | 0% | 0% | 0% | 0% | 0% | 0% | 0% | 0% | 0% | 0% | 4% | 0% | 41% | 1% | 0% | 57%
26 | O=C(Nc1ccc2c(c1)OCO2)NC1CCN(c2ccnc(NCc3ccc(F)cc3)n2)CC1 [GSK1379859] | 9% | 0% | 29% | 1% | 0% | 0% | 0% | 0% | 11% | 0% | 45% | 0% | 0% | 0% | 0% | 7% | 0% | 0% | 0% | 0%
27 | COc1cccc(-n2cnc3c(N)ncnc32)c1 [SKF-97416] | 26% | 13% | 0% | 16% | 34% | 0% | 50% | 32% | 0% | 5% | 0% | 38% | 42% | 0% | 0% | 0% | 58% | 44% | 19% | 0%
28 | Cc1nc(N(C)[C@H]2CN(C(=O)CC#N)CC[C@H]2C)c2cc[nH]c2n1 | 9% | 0% | 0% | 0% | 0% | 0% | 0% | 5% | 0% | 0% | 0% | 0% | 0% | 0% | 5% | 11% | 0% | 69% | 97.6% | 1%
29 | Nc1nc(N)c2nc(-c3ccccc3)[nH]c2n1 [SKF-12778] | 10% | 13% | 57% | 11% | 15% | 15% | 4% | 17% | 12% | 12% | 0% | 34% | 0% | 3% | 8% | 11% | 84% | 50% | 39% | 20%
30 | Cc1nn2c(=O)cc(N3CCOCC3)nc2n1Cc1cccc(Cl)c1Cl [GSK2342769] | 38% | 0% | 32% | 0% | 2% | 5% | 19% | 18% | 5% | 0% | 0% | 75% | 16% | 16% | 14% | 10% | 0% | 6% | 0% | 10%
31 | COc1ccc(-n2cnc3c(N)ncnc32)cc1 [SKF-97236] | 12% | 29% | 5% | 0% | 0% | 19% | 0% | 19% | 3% | 2% | 52% | 0% | 12% | 7% | 7% | 5% | 68% | 31% | 27% | 12%
